Consider 50 compounds from PubChem BioAssay AID485270 (The Scripps Research Institute Molecular Screening Center, 2010).

About 5,800 (1.8%) of roughly 330,000 compounds were called active. Rule as the data show it: active = inhibition mostly above about 38% (no sharp cut-off); inactive = mostly below about 40%. Only a selection was taken, and actives are over-represented in it overall.

In this experiment the target is Orexin/Hypocretin receptor type 1 (Homo sapiens) (UniProt O43613). The experiment is described as follows: blocks the human orexin 1 receptor (AID 485270).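 Also: 0% = agonist challenge alone and 100% = reference antagonist.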 The conditions noted are these: OX1R-expressing cells, FRET antagonist read-out; at 6.6 µM; stronger effect = higher value.
Orexin/Hypocretin receptor type 1 (Homo sapiens), sequence (O43613 whole entry, looked up): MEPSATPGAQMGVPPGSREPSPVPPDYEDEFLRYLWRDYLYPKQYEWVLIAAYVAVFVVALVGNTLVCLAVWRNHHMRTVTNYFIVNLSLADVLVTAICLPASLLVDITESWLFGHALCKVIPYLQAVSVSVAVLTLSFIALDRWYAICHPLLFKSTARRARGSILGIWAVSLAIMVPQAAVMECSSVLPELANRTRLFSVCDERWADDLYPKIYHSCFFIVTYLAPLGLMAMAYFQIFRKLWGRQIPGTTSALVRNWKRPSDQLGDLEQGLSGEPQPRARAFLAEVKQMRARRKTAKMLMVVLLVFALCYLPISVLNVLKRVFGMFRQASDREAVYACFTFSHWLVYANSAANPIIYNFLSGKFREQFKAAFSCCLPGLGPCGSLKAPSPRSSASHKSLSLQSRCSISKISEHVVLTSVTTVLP
For `Cn1nccc1C(=O)NC1CCCc2c1cnn2-c1ccccc1F` (stereo not given), the inhibition is 26.4% (inactive). In the case of `Cc1c(Cl)cnc(NC(=O)COC(=O)C2CCCC2)c1Cl`, the inhibition is 2.82% (inactive). In the case of `COc1cc(C(=S)N2CCOCC2)cc(OC)c1OC(=O)c1ccc([N+](=O)[O-])cc1[N+](=O)[O-]`, the inhibition was 113% (active).

Consider `COC(=O)[C@]1(Cc2ccccc2)N[C@H](CN(C)S(=O)(=O)c2ccc(F)cc2)[C@@H]2C(=O)N(Cc3ccccc3)C(=O)[C@@H]21`, for which the inhibition is 15.4% (inactive). Turning to `CS(=O)(=O)c1ccccc1C(=O)Nc1ccc2sccc2c1`, the inhibition is 11.8% (inactive).

As for `COc1ccc(CCC(=O)N2CCN(S(=O)(=O)c3ccc(OC)cc3)CC2)cc1`, the inhibition is 3.59% (inactive). The figure for `CCNC(=O)N(CC)C[C@H]1N[C@@](CC)(C(=O)OC)[C@H]2C(=O)N(Cc3ccccc3)C(=O)[C@@H]12` is -4.57% (inactive); for `O=C(CCN1C(=O)c2ccccc2C1=O)Nc1ccncc1` it is 21.2% (inactive). Regarding `NS(=O)(=O)c1ccc(CCNC(=O)CNC(=O)Cc2ccccc2)cc1`, the inhibition was 1.42% (inactive). Turning to `Cc1ccc(NC(=O)CN(C)C(=O)c2ccc(Cl)c(S(=O)(=O)NCc3ccco3)c2)cc1`, the inhibition is 4.72% (inactive).

On to `COC(=O)N/N=C/c1cn(CCCOc2ccc(C)cc2)c2ccccc12`, for which the inhibition is 13.5% (inactive). For `O=C(Nc1ccc(Cl)c(Cl)c1)N1CC=C(c2ccccc2)CC1`, the inhibition is 56.1% (active). Under `COc1cc(OC)cc(-c2c(C#Cc3ccsc3)c3cc(-c4ccc(SC)cc4)ccc3n2C)c1` stands 7.83% (inactive). Under `COc1cc2ccccc2cc1C(=O)N1CCOCC1` stands 9.14% (inactive); under `O=C(C[C@H]1C[C@H](C(=O)N2CCOCC2)[C@@]2(CCC3CCCC3)c3[nH]c4ccc(Cl)cc4c3CCN2C1=O)NCc1ccco1`, 14.4% (inactive); under `O=C(CC(O)(C(F)(F)F)C(F)(F)F)Nc1ccc(Cl)c(Cl)c1`, 68.7% (active). Consider `O=C(CSc1nnc(-c2ccc([N+](=O)[O-])cc2)o1)Nc1ccccn1`, for which the inhibition was 20.6% (inactive). Take `COc1ccc(-n2c(C)cc(C(=O)CSc3nnc(-c4cccs4)o3)c2C)cc1`: the inhibition is 39.4% (active).

For `CCCCNc1c(-c2ccc(OC)c(Sc3ccc(OC)cc3)c2)nc2ccc(Cl)cn12`, the inhibition was 13.3% (inactive). Take `CCOC(=O)C1=CN(Cc2ccc(Br)cc2)S(=O)(=O)NC1C` (stereo not given): the inhibition is 8.5% (inactive). `O=C(N/N=C/c1cc(Br)c(O)c([N+](=O)[O-])c1)C(O)(c1ccccc1)c1ccccc1`: the inhibition was 28.3% (inactive). Consider `Cc1cccc(NC(=O)C2CCN(S(=O)(=O)c3cccc4cccnc34)CC2)c1`, for which the inhibition was 7.8% (inactive). In the case of `CC1CCCCC12NC(=O)N(CC(=O)N1CCN(c3ccccc3)CC1)C2=O` (stereo not given), the inhibition is -1.13% (inactive). For the compound `O=C(NCCC1CCCCN1S(=O)(=O)c1cccs1)C(=O)Nc1ccc(F)cc1F` (stereo not given), the inhibition is 12.6% (inactive). As to `COc1cc(C(=S)N2CCOCC2)cc(OC)c1OC(=O)c1cc([N+](=O)[O-])cc([N+](=O)[O-])c1`, the inhibition is 66.5% (inactive).

As to `COC(=O)c1sccc1NS(=O)(=O)c1ccc(F)cc1F`, the inhibition is -2.44% (inactive).

`Cc1ccc(CCNC(=O)c2ccc3nc4ccccc4c(=O)n3c2)cc1`: the inhibition was -3.55% (inactive). For the compound `COc1ccc(CNC(=O)C[C@H]2C[C@H](C(=O)N3CCOCC3)[C@@]3(C)c4[nH]c5cc(CCC(=O)N(C)C)ccc5c4CCN3C2=O)cc1OC`, the inhibition was 1.77% (inactive).

Regarding `CC(NS(=O)(=O)c1ccc(OCC(=O)N2CCCC2)cc1)c1ccccc1` (stereo not given), the inhibition is 2.37% (inactive). Consider `Cc1cccc(NC(=O)NC(=S)NC(=O)c2ccccc2)c1`, for which the inhibition is 39.1% (inactive).

Regarding `O=C(CNC(=O)c1ccco1)NNC(=O)c1ccc(Br)cc1`, the inhibition is 1.51% (inactive). As for `O=C(COC(=O)c1cc(S(=O)(=O)N2CCOCC2)ccc1F)NC1CC1`, the inhibition is 8.42% (inactive). Regarding `O=C(CN1C(=O)c2cccc3cccc1c23)Nc1ccccc1`, the inhibition was 26.3% (inactive). As to `C=CCC[C@H](Cc1ccc(F)cc1)C(=O)OC[C@@H](Cc1c[nH]c2ccccc12)NC(=O)[C@H](CC=C)CC(=O)N[C@H](CO)Cc1ccccc1`, the inhibition was 3.33% (inactive). Regarding `O=C(c1ccncc1)c1ccc([N+](=O)[O-])cc1`, the inhibition was 163% (active). Regarding `c1ccc(-c2cc(-c3ccccc3)[nH]n2)cc1`, the inhibition is 10.7% (inactive).

Turning to `O=C(CNC(=O)c1ccccc1)Oc1ccc([N+](=O)[O-])cc1`, the inhibition was 19.6% (inactive).

For `CC(=NNC(=O)c1ccc2nc[nH]c2c1)c1ccc(Br)cc1`, the inhibition is 4.88% (inactive). The figure for `CC1(C)CN(c2ccc(-c3ccnc4ncnn34)cc2)C1=O` is 41.3% (active). Take `O=C(COc1ccc(Br)cc1F)NCC1(N2CCCCC2)CCCCC1`: the inhibition was 9.11% (inactive).

Consider `CC(=O)Nc1ccc(S(=O)(=O)N2CCN(c3ccc([N+](=O)[O-])c(NCCN4CCOCC4)c3)CC2)cc1`, for which the inhibition is 24.8% (inactive). As for `COc1ccccc1CNC(=O)COC(=O)c1cccs1`, the inhibition was 2.2% (inactive). Regarding `C=CCn1c(SCC(=O)Nc2nc3ccccc3s2)nnc1-c1ccccc1O`, the inhibition was 53% (active). Under `COc1cccc(CC(=O)OCC(=O)NCc2ccc3c(c2)OCO3)c1` stands 4.94% (inactive); under `COc1cc(C(=O)Nc2oc(-c3ccccc3)c(-c3ccccc3)c2C#N)cc(OC)c1OC`, 24.6% (inactive). Under `O=C(N/N=C/c1ccc(Cl)c(Cl)c1)c1ccc2nc[nH]c2c1` stands 31.8% (inactive).

Take `COCCCNC(=S)NC(=O)c1ccc([N+](=O)[O-])cc1`: the inhibition is 89.6% (active). Take `CCOc1ccc(OCC)c(NC(=O)CN(C)S(=O)(=O)c2cccc3nsnc23)c1`: the inhibition is 41.7% (inactive).

Take `N#Cc1ccc(C(=O)Nc2cccc3cccnc23)c(F)c1`: the inhibition is 11% (inactive). Take `CC[C@]12c3[nH]c4ccc(Cl)cc4c3CCN1C(=O)[C@@H](CC(=O)NCCN1CCOCC1)C[C@@H]2C(=O)N1CCN(C(=O)C2CC2)CC1`: the inhibition is 3.88% (inactive).
